Screening data: PubChem, Broad Institute
PfHsp90 yeast 2 = growth inhibition of PfHsp90-expressing yeast, primary screen, antimalarial PfHsp90 inhibitor project, S. cerevisiae, BacTiter-Glo luminescence, single point, set 2 | 0.32% of 310,000 active | inhibition, % at 9.4 µM | BacTiter-Glo ATP, 48 h; yeast lacking PDR1 and PDR3 efflux regulators | AID 504621, 2011;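 active = every replicate shows inhibition above about 80%, whatever the replicate mean, limit read from the data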;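 note: 0% = DMSO neutral controls and 100% = 20 µM radicicol positive controls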
SIRT5 block = SIRT5 desuccinylase inhibitors, primary screen, biochemical, fluorescence imaging, single point, set 5 | 1.1% of 330,000 active | inhibition, % at 15 µM | Purified SirT5, succinyl-peptide AMC, trypsin-coupled fluorescence | NAD-dependent protein deacylase sirtuin-5, mitochondrial (Homo sapiens), Q9NXA8; in the data active = inhibition above about 15%
Target sequence (Q9NXA8 whole entry, looked up): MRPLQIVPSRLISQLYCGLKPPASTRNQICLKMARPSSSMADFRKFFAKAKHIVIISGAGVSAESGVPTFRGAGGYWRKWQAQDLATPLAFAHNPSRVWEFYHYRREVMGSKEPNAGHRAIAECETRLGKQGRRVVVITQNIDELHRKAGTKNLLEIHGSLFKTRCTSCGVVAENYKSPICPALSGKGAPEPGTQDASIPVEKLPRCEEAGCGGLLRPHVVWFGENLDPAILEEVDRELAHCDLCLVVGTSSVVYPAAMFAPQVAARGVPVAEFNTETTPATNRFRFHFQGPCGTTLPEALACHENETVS
Casp6 inh = human caspase-6 inhibitors, primary screen, biochemical, VEID-R110 fluorescence, single point, set 2; inhibition, % at 12.5 µM; 0.53% of 350,000 active; P55212; purified caspase-6, Z-VEID-R110 cleavage fluorescence;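 active = mean inhibition across replicates at least about 35%, with every replicate also reaching that limit, limit read from the data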;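 note: 0% = median of neutral control wells and 100% = no fluorescence left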
Target sequence (P55212 24-179 limits assumed): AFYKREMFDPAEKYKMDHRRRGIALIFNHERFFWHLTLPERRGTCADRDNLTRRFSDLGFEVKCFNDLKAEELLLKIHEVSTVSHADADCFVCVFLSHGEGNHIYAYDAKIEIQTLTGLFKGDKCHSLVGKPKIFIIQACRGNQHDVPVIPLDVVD
Target sequence (P55212 194-293 limits assumed): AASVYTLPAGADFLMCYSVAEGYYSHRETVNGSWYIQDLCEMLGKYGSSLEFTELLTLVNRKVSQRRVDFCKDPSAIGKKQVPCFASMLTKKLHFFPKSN
ARNT-TACC3 inh = disruptors of ARNT/TACC3 protein interaction, primary screen, biochemical, AlphaScreen, single concentration; Transforming acidic coiled-coil-containing protein 3 (Homo sapiens), Q9Y6A5; AlphaScreen His-ARNT PAS-B/GST-TACC3 binding, luminescence; TACC3 fragment carries E629A point mutation; inhibition, % at 9.99 µM; 0.66% of 390,000 active; AID 623870, 2012;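 active = mean inhibition of replicates at least 50% and at least half of replicates each reaching 50%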;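 note: 0% = complete ARNT plus TACC3 wells and 100% = ARNT alone without TACC3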
NSD2 HMT inh = NSD2 histone methyltransferase inhibitors, primary screen, biochemical, AlphaScreen, single concentration, set 2; Histone-lysine N-methyltransferase NSD2 (Homo sapiens), O96028; NSD2 peptide methylation, 120 min; inhibition, % at 12.5 µM; 0.54% of 310,000 active; in the data active = inhibition above about 50%
Starred values were filed as active, the others as inactive; ! = not confirmed by another sample. Sampled rows, rich in hits. Any-hit rate of the full collection: about 2.1%.

How did COc1ccc(NC(=O)Nc2ccc3c(c2)CC(=O)N([C@H](C)CO)C[C@H](C)[C@@H](CN(C)Cc2ccncc2)O3)cc1 do in these assays?
SIRT5 block: -4.8; Casp6 inh: 0.1; ARNT-TACC3 inh: 5.4

Results for O=C(OCC(=O)c1c[nH]c2ccccc12)c1ccc([N+](=O)[O-])s1 ?
PfHsp90 yeast 2: 110.2*; SIRT5 block: 12.4; Casp6 inh: 3.5; ARNT-TACC3 inh: 9.5; NSD2 HMT inh: 2.6

What do the screens show for `Nn1c(COc2ccccc2F)nnc1SCC(=O)NC1CCCC1`?
PfHsp90 yeast 2: 6.3; SIRT5 block: 2.0; Casp6 inh: -4.2; ARNT-TACC3 inh: -5.5; NSD2 HMT inh: -2.0

Results for O=C(O)COc1ccc2c(c1)O/C(=C\c1cccs1)C2=O ?
PfHsp90 yeast 2: -9.7; SIRT5 block: 7.6; Casp6 inh: -3.9; ARNT-TACC3 inh: 34.2; NSD2 HMT inh: -1.5

Results for S=c1[nH]nc(-c2ccccc2)n1/N=C/c1ccc(Cl)cc1 ?
PfHsp90 yeast 2: -17.1; SIRT5 block: -0.9; Casp6 inh: 4.3; ARNT-TACC3 inh: 8.1; NSD2 HMT inh: 3.7

How did CC(C(=O)N(C)C1CCS(=O)(=O)C1)N1C(=O)/C(=C/c2ccc(F)cc2)SC1=S (stereo unspecified) do in these assays?
PfHsp90 yeast 2: -3.2; SIRT5 block: 2.1; Casp6 inh: 4.2; ARNT-TACC3 inh: 16.8; NSD2 HMT inh: 3.7

What do the screens show for `O=C(NC1CCCCC1)N[C@H]1C=C[C@@H](CC(=O)N2CCOCC2)O[C@@H]1CO`?
SIRT5 block: 7.7; Casp6 inh: 36.8*; ARNT-TACC3 inh: 1.3

What do the screens show for `CCC(=O)N1CC(=O)N2[C@H](CO)[C@@H](c3ccc(-c4ccncc4)cc3)[C@H]2C1`?
SIRT5 block: 5.5

Results for O=C(NC1CCCCC1)c1cc(-c2ccc(F)cc2)on1 ?
PfHsp90 yeast 2: 3.9; SIRT5 block: 1.1; Casp6 inh: -1.1; ARNT-TACC3 inh: -4.3; NSD2 HMT inh: 24.7

How did COc1ccc(S(=O)(=O)N(C)C[C@H]2Oc3ccc(NC(=O)NC4CCCCC4)cc3C(=O)N([C@H](C)CO)C[C@@H]2C)cc1 do in these assays?
PfHsp90 yeast 2: -4.2; SIRT5 block: 20.1*!; Casp6 inh: -0.7; ARNT-TACC3 inh: -1.7

What do the screens show for `COCC(=O)Nc1ccc2c(c1)C(=O)N(C)[C@H]1CC[C@@H](CC(=O)NCCc3ccncc3)O[C@@H]1CO2`?
SIRT5 block: -2.8; Casp6 inh: 11.6; ARNT-TACC3 inh: -1.0

What do the screens show for `O=[N+]([O-])c1ccc2nc(C3CCCCC3)[nH]c2c1`?
PfHsp90 yeast 2: -15.5; SIRT5 block: 3.2; Casp6 inh: -1.5; ARNT-TACC3 inh: 1.9; NSD2 HMT inh: -1.3

How did CC1CC(C)CN(C(=O)COC(=O)CN2C(=O)c3ccccc3C2=O)C1 (stereo unspecified) do in these assays?
Casp6 inh: -3.2; ARNT-TACC3 inh: -3.1; NSD2 HMT inh: 0.1

How did CN1CCN(C2=C(NS(=O)(=O)c3ccccc3)C(=O)c3ccccc3C2=O)CC1 do in these assays?
PfHsp90 yeast 2: -13.3; ARNT-TACC3 inh: 11.6; NSD2 HMT inh: 48.3

What do the screens show for `C[C@@H]1CN([C@@H](C)CO)C(=O)c2cccc(NS(=O)(=O)c3ccc(Cl)cc3)c2O[C@@H]1CN(C)C(=O)NC1CCCCC1`?
SIRT5 block: -1.2; Casp6 inh: -2.8; ARNT-TACC3 inh: -4.2

What do the screens show for `COc1ccc(CCNC(=O)C2CCN(C(=O)c3ccccc3)CC2)cc1`?
SIRT5 block: 0.7; Casp6 inh: -0.7; NSD2 HMT inh: -6.2

How did OC[C@@H]1[C@H](c2ccc(C3=CCCCC3)cc2)[C@@H](CNC2CCCC2)N1CC1CC1 do in these assays?
SIRT5 block: 0.0; Casp6 inh: 0.2

How did O=C(COC(=O)Cc1ccc(S(=O)(=O)N2CCOCC2)s1)Nc1ccc(F)cc1F do in these assays?
PfHsp90 yeast 2: 0.9; SIRT5 block: 1.1; Casp6 inh: 43.0*; ARNT-TACC3 inh: -7.3; NSD2 HMT inh: -1.0

What do the screens show for `CCS(=O)(=O)c1nc(S(=O)(=O)c2ccc(Cl)cc2)c(N2CCOCC2)s1`?
PfHsp90 yeast 2: -73.9; SIRT5 block: -3.7; Casp6 inh: 37.7*; ARNT-TACC3 inh: -2.9; NSD2 HMT inh: -1.1

What do the screens show for `CN(C)/C=C1\C(=O)NN=C1c1ccccc1`?
PfHsp90 yeast 2: -66.1; SIRT5 block: -5.0; Casp6 inh: 4.5; ARNT-TACC3 inh: 27.7*; NSD2 HMT inh: 0.7

What do the screens show for `O=C(CCCN1C(=O)/C(=C/c2ccco2)SC1=S)Nc1ccccc1C(=O)O`?
PfHsp90 yeast 2: -98.0; SIRT5 block: 26.5*; Casp6 inh: 61.7*; ARNT-TACC3 inh: -0.8

Results for O=C(CNC(=O)c1cccc(F)c1)OCC(=O)N1CCN(C(=O)c2ccco2)CC1 ?
PfHsp90 yeast 2: 5.0; SIRT5 block: 29.0*; Casp6 inh: 0.8; ARNT-TACC3 inh: 3.1; NSD2 HMT inh: -3.1

Results for C[C@H]1CN([C@@H](C)CO)S(=O)(=O)c2ccc(C#CC3CCCC3)cc2O[C@H]1CN(C)C(=O)Nc1cc(F)ccc1F ?
SIRT5 block: 0.4; Casp6 inh: 1.8; ARNT-TACC3 inh: -9.5

What do the screens show for `CCOC(=O)c1ccc(S(=O)(=O)N2CCC(C(=O)N3CCN(c4ccccc4OC)CC3)CC2)cc1`?
PfHsp90 yeast 2: -44.4; SIRT5 block: 3.4; Casp6 inh: 48.0*; ARNT-TACC3 inh: 0.9; NSD2 HMT inh: 2.5

What do the screens show for `Cc1ccc(-c2ccc(CN3C(C(C)C)C(=O)N(Cc4cn(Cc5ccco5)nn4)CCS3(=O)=O)cc2)cc1` (stereo unspecified)?
SIRT5 block: 15.9*; Casp6 inh: 18.5

Results for CCOC(=O)/C=C/C(=O)Nc1cccc([N+](=O)[O-])c1 ?
PfHsp90 yeast 2: 98.4*; ARNT-TACC3 inh: 0.6; NSD2 HMT inh: -0.6

Results for C[C@@H]1CN([C@H](C)CO)C(=O)c2cccc(NC(=O)Nc3ccccc3)c2O[C@H]1CN(C)S(=O)(=O)c1ccc(F)cc1 ?
SIRT5 block: -0.2; Casp6 inh: 3.6; ARNT-TACC3 inh: -2.2

How did C[C@H](CCC(=O)O)[C@H]1CC[C@H]2[C@@H]3CC[C@@H]4C[C@H](O)CC[C@]4(C)[C@H]3C[C@H](O)[C@]12C do in these assays?
PfHsp90 yeast 2: -12.4; SIRT5 block: 1.2; Casp6 inh: 6.3; ARNT-TACC3 inh: -6.2

Results for COc1ccc(CN(C)CC(=O)Nc2c(C)cccc2C)c(OC)c1 ?
SIRT5 block: 0.1; Casp6 inh: 1.8; ARNT-TACC3 inh: 15.3; NSD2 HMT inh: -0.8

What do the screens show for `COc1cc(/C=N\NC(=O)c2sc(N)nc2C)cc(OC)c1OC`?
PfHsp90 yeast 2: 19.5; ARNT-TACC3 inh: 49.0*; NSD2 HMT inh: -0.2

Results for C[C@@H]1CN([C@H](C)CO)S(=O)(=O)c2ccc(C#CC3CCCC3)cc2O[C@H]1CN(C)C(=O)Cc1ccccc1 ?
SIRT5 block: 16.6*!; Casp6 inh: 5.0; ARNT-TACC3 inh: 4.2
